# Measured values: publication PMC7862700, “An all-to-all approach to the identification of sequence-specific readers for epigenetic DNA modifications on cytosine”
# How the values were obtained:
# Experiment in all cases: DAPPL (digital affinity profiling via proximity ligation, sequencing); 10 mM Tris-HCl pH 7.5, 50 mM NaCl, 1 mM DTT, 4% glycerol, room temperature, 30 min; GST-TFs on glutathione beads, 16-mer random dsDNA library, 0.1% formaldehyde crosslink after washing; high values mean tight binding
# Settings in all cases: protein: recombinant; tags: N-terminal GST; dsDNA, one strand shown
# FLI1 = biological target: T1, FLI1 (Homo sapiens, UniProt Q01543 1-452)
# T1 sequence: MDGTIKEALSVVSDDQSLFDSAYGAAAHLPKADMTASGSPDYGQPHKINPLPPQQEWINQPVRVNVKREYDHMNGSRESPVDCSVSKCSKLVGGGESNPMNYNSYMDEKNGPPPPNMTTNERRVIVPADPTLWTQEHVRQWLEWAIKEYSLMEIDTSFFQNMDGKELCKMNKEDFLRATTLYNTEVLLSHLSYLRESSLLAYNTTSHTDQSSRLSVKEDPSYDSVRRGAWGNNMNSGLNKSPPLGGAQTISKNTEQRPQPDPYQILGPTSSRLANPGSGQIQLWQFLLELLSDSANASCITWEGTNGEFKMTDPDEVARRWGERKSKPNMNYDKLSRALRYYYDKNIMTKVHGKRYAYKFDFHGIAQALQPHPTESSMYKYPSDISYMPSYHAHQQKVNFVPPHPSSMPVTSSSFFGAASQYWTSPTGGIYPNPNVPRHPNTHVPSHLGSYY
# Method in brief: (§1)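 Pools were built from human transcription factors expressed in yeast as GST fusions, captured on glutathione beads and DNA-barcoded, along with a tag-only sample. Incubation with 200 nmole of a 16-mer random double-stranded DNA library lasted 30 min at room temperature in Tris/NaCl/DTT/glycerol buffer, and was followed by washing, 0.1% formaldehyde crosslinking, proximity ligation, PCR amplification and Illumina NextSeq500 sequencing. Binding signal is the quotient of each hexamer's read frequency for a factor and its frequency for the tag-only sample.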
# GABPA = biological target: T2, GABPA (Homo sapiens, UniProt Q06546 1-454)
# T2 sequence: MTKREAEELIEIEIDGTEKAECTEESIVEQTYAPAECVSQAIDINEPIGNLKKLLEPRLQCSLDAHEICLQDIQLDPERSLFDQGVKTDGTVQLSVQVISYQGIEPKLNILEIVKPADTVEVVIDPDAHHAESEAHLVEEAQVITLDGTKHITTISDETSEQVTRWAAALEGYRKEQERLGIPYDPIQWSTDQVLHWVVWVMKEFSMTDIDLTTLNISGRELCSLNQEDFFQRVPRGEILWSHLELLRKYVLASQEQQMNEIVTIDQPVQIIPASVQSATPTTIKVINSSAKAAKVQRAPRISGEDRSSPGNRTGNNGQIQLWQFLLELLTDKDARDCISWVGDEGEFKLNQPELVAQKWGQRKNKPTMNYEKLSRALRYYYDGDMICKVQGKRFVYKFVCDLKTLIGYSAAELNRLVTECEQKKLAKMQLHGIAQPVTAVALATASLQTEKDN
# Method in brief: as §1
# ERG = biological target: T3, ERG (Homo sapiens, UniProt P11308 1-479)
# T3 sequence: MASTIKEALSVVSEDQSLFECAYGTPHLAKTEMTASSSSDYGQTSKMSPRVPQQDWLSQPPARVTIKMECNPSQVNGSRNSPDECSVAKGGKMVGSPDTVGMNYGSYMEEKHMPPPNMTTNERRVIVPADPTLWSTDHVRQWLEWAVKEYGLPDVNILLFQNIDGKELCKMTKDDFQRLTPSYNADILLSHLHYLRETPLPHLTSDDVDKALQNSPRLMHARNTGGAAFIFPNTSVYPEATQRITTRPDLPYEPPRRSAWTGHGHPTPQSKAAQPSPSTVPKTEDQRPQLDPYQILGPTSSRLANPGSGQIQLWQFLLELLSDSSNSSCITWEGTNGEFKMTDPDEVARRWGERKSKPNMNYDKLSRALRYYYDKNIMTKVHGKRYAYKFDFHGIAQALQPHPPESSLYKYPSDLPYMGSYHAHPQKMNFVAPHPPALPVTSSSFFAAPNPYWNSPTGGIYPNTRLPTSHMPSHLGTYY
# Method in brief: as §1
# ELF1 = ELF1 (Homo sapiens, UniProt P32519 1-619)
# ELF1, sequence (P32519 whole entry): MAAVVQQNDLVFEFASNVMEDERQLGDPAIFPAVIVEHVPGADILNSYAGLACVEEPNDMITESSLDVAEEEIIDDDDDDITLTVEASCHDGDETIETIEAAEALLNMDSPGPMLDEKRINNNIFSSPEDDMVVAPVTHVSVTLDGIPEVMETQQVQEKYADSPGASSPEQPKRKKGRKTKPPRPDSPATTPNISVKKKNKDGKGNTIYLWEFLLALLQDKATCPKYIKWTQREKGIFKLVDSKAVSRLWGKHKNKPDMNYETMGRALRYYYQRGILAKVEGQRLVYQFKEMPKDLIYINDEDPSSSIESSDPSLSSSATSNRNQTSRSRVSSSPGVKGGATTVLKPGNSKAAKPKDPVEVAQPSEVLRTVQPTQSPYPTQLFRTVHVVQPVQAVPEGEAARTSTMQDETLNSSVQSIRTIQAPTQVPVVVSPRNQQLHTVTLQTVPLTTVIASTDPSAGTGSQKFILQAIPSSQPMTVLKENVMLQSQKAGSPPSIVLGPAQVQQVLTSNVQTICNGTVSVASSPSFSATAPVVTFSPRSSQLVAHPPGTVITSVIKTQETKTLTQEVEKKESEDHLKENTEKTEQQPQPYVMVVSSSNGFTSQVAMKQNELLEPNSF
# Method in brief: as §1
# EHF = biological target: T4, EHF (Homo sapiens, UniProt Q9NZC4 1-300)
# T4 sequence: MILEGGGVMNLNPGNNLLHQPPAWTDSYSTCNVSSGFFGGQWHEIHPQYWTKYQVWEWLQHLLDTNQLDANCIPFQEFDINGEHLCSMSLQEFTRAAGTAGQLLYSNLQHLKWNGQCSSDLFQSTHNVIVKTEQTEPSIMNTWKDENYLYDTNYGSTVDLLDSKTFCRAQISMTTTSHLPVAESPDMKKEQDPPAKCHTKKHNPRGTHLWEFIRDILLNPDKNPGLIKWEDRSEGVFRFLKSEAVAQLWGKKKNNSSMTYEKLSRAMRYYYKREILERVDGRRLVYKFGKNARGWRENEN
# Method in brief: as §1
# SPIB = SPIB (Homo sapiens, UniProt Q01892 1-262)
# SPIB, sequence (Q01892 whole entry): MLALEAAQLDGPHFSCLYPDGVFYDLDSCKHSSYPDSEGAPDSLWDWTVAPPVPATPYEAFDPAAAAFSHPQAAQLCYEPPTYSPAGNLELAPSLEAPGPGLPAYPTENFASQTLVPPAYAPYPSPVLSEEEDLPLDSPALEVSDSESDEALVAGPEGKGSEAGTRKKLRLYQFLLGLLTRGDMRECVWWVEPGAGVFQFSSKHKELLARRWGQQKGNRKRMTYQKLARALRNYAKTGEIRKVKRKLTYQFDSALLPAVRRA
# Method in brief: as §1
# ETV5 = ETV5 (Homo sapiens, UniProt P41161 1-510)
# ETV5, sequence (P41161 whole entry): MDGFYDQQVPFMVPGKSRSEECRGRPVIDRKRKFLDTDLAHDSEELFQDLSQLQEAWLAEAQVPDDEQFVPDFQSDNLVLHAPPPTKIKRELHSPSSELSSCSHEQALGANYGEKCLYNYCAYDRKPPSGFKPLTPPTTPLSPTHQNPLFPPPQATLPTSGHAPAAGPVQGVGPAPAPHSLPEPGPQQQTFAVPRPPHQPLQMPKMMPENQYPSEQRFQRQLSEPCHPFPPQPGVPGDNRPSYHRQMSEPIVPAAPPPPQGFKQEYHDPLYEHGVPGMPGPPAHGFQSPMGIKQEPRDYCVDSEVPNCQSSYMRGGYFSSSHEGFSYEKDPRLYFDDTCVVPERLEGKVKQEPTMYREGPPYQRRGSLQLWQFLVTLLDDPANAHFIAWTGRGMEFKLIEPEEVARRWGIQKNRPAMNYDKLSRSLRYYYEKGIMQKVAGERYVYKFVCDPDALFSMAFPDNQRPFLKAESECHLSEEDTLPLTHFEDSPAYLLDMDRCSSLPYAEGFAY
# Method in brief: as §1
# ELF4 = ELF4 (Homo sapiens, UniProt Q99607 1-663)
# ELF4, sequence (Q99607 whole entry): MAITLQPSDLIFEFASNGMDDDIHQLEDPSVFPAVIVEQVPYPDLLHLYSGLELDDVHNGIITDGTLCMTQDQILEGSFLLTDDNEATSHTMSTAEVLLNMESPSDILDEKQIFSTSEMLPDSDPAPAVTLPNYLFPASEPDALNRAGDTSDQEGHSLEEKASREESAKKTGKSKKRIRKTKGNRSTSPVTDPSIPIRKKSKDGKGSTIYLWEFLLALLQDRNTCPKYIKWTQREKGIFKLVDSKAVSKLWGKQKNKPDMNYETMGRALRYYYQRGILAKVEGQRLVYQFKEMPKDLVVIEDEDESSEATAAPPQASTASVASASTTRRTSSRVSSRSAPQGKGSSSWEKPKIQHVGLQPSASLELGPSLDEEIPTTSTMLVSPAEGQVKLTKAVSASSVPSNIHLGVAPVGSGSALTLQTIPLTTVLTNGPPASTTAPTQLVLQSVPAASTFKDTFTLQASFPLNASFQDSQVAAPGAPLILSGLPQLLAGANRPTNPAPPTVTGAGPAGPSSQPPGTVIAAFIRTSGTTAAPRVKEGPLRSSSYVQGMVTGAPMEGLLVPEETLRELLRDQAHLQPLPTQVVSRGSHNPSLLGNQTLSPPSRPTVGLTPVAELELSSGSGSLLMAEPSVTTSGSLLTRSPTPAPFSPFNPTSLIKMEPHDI
# Method in brief: as §1
# ELF3 = biological target: T5, ELF3 (Homo sapiens, UniProt P78545 1-371)
# T5 sequence: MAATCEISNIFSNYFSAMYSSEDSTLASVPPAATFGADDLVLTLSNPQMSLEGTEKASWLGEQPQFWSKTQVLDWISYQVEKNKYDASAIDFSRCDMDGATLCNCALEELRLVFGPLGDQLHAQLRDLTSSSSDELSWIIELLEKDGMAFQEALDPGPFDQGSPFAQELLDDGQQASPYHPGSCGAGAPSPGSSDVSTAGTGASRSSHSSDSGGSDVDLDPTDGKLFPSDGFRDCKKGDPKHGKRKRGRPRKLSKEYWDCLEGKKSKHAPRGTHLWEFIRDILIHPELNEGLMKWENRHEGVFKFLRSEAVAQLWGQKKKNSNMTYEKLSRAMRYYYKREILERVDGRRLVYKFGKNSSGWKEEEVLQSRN
# Method in brief: as §1
# ETV1 = ETV1 (Homo sapiens, UniProt P50549 1-477)
# ETV1, sequence (P50549 whole entry): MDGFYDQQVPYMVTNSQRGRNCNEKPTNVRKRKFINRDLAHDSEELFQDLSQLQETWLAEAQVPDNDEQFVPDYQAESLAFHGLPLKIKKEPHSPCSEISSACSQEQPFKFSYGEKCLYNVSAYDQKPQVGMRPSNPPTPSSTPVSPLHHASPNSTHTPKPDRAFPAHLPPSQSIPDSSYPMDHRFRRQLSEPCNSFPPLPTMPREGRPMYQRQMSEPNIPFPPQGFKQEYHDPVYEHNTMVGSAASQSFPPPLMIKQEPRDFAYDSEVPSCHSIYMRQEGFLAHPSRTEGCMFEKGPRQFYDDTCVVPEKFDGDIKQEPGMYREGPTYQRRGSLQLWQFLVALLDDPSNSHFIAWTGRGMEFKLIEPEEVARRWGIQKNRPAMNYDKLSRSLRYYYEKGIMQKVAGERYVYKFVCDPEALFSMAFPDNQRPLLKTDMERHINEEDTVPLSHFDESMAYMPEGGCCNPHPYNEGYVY
# Method in brief: as §1
# ERF = biological target: T6, ERF (Homo sapiens, UniProt P50548 1-548)
# T6 sequence: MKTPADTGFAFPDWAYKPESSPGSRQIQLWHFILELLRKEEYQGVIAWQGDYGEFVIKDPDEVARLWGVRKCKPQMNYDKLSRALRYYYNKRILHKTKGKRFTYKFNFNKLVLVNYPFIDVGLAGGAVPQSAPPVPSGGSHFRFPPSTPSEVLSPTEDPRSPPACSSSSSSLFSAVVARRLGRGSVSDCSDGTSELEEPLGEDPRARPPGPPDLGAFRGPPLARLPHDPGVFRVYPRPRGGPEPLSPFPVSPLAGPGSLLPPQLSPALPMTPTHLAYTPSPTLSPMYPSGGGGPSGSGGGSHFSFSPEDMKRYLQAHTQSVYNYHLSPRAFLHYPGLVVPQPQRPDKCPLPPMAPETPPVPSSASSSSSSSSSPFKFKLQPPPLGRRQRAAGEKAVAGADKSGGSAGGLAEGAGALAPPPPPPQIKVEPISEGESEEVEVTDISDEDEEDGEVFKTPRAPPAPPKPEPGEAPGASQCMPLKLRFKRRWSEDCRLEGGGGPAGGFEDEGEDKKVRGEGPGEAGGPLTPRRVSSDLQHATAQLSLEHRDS
# Method in brief: as §1
# ETV3L = biological target: T7, ETV3L (Homo sapiens, UniProt Q6ZN32 1-361)
# T7 sequence: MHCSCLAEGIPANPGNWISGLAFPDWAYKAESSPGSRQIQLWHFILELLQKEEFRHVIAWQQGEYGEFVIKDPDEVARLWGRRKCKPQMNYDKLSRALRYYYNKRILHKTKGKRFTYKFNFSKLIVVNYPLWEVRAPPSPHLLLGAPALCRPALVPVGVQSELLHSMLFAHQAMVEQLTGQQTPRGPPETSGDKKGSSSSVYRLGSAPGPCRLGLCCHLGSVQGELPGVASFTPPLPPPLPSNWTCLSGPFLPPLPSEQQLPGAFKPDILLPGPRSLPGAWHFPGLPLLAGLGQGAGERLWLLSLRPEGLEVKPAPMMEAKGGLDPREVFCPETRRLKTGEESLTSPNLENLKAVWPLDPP
# Method in brief: as §1
# ETS2 = biological target: T8, ETS2 (Homo sapiens, UniProt P15036 1-469)
# T8 sequence: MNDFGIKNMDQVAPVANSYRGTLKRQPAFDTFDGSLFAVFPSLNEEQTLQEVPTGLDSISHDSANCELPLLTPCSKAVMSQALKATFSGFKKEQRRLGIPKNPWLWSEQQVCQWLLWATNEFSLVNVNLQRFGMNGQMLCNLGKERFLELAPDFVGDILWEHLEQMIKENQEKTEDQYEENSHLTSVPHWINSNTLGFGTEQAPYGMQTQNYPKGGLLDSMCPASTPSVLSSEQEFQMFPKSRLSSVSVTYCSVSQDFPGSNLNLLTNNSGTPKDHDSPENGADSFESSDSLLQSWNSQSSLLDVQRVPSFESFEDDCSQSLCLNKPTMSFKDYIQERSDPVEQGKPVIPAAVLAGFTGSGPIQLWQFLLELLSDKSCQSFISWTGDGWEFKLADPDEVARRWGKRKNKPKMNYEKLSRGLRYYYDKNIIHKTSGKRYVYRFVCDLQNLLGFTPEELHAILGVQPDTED
# Method in brief: as §1
# ETV7 = biological target: T9, ETV7 (Homo sapiens, UniProt Q9Y603 1-341)
# T9 sequence: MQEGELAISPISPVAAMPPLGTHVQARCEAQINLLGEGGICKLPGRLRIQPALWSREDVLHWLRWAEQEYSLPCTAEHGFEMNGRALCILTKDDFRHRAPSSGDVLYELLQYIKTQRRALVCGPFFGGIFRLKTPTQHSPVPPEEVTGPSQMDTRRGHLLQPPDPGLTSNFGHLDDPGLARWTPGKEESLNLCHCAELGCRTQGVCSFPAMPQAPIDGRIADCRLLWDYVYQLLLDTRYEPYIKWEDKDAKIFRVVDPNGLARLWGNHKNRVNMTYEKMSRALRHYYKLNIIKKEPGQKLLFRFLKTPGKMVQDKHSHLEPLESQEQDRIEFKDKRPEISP
# Method in brief: as §1
# ETV3 = biological target: T10, ETV3 (Homo sapiens, UniProt P41162-2 1-143)
# T10 sequence: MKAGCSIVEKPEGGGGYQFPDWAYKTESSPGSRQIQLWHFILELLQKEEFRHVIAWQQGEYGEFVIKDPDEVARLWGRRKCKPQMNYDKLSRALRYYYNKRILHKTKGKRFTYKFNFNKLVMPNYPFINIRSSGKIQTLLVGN
# Method in brief: as §1
sequence,measurement,setting,value
TCGCTG,binding signal,FLI1,"1.02 fold enrichment (6-mer frequency, TF over GST control)"
same,binding signal,GABPA,"1.01 fold enrichment (6-mer frequency, TF over GST control)"
same,binding signal,ERG,"1.02 fold enrichment (6-mer frequency, TF over GST control)"
same,binding signal,ELF1,"1.05 fold enrichment (6-mer frequency, TF over GST control)"
same,binding signal,EHF,"1.1 fold enrichment (6-mer frequency, TF over GST control)"
same,binding signal,SPIB,"1.22 fold enrichment (6-mer frequency, TF over GST control)"
same,binding signal,ETV5,"1.11 fold enrichment (6-mer frequency, TF over GST control)"
same,binding signal,ELF4,"1.05 fold enrichment (6-mer frequency, TF over GST control)"
same,binding signal,ELF3,"1.12 fold enrichment (6-mer frequency, TF over GST control)"
same,binding signal,ETV1,"1.15 fold enrichment (6-mer frequency, TF over GST control)"
same,binding signal,ERF,"1.16 fold enrichment (6-mer frequency, TF over GST control)"
same,binding signal,ETV3L,"1.05 fold enrichment (6-mer frequency, TF over GST control)"
same,binding signal,ETS2,"1.12 fold enrichment (6-mer frequency, TF over GST control)"
same,binding signal,ETV7,"1.06 fold enrichment (6-mer frequency, TF over GST control)"
same,binding signal,ETV3,"1.13 fold enrichment (6-mer frequency, TF over GST control)"
